Growth data for 8 molecules are collected here from PubChem BioAssay (NCI).

The panel holds about 83,000 compounds, 20% with a hit somewhere; the sample as a whole holds those more often.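 The endpoint reported here, percent growth, reads 100 for growth as untreated, 0 for no net growth and -100 for all cells dead.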 Values without a mark were called inactive. Activity calls are given as the source filed them. Rule for the calls: active = growth percent below 10; inactive = the rest.

Common to all, as to experiment: NCI-60 one-dose screen, 48 h (100 = growth as untreated, 0 = no growth, -100 = all killed)
Holding throughout (conditions): 10 µM unless noted

Assay [1] concerns HCT-15 colon.
Assay [2] relates to HT29 colon.
The subject of assay [3] is SNB-75 CNS.
For assay [4], the system named is SNB-19 CNS.
Assay [5] has as its system U251 CNS.
The test system of assay [6] is PC-3 prostate.
Assay [7] relates to SK-MEL-5 melanoma.
The subject of assay [8] is UACC-62 melanoma.
Assay [9] deals with LOX IMVI melanoma.
Assay [10] has as its system SK-MEL-28 melanoma.
In assay [11] the test system is SK-MEL-2 melanoma.
The subject of assay [12] is EKVX NSCLC.
The subject of assay [13] is SN12C renal.
For assay [14], the system named is UO-31 renal.
Assay [15] concerns TK-10 renal.
Assay [16] has as its system ACHN renal.
For assay [17], the system named is CAKI-1 renal.
Assay [18] deals with A498 renal.
Assay [19] has as its system CCRF-CEM leukemia.
For assay [20], the system named is MOLT-4 leukemia.

On to `COc1ccc(OC)c(CCn2cncc2-c2c[nH]c3ccc(Cl)cc23)c1`, for which the growth in [1] is 32.8%; in assay [2], 10.1%; in [3], 21.4%; in assay [4], 60.4%; in assay [5], 47.1%; in assay [6], 39.1%. Besides, the growth in assay [7] is -19.8% (active); in [8] it was 40.7%; in assay [9] it was 47.3%; in [10], 67.7%; in assay [11], 19%; in [12], 37.5%. The growth in [13] is 63.6%; in assay [14] it was 46.6%; in [15] it was 50.7%; in assay [16], 60.5%; in [17] it was 31.3%; in assay [18] it was 44.8%. Also, the growth in assay [19] is 49.4%; in assay [20] it was 25%.
In the case of `COc1ccc(C(C)=C(c2ccc(OCCN(C)C)cc2)c2ccc(OCCN(C)C)cc2)cc1`, the growth is -46.1% (active) in [1]; -53.5% (active) in assay [2]; 3.78% (active) in assay [3]; 12.6% in assay [4]; -64.1% (active) in assay [5]; 1.05% (active) in assay [6]. The growth in [7] was -82.6% (active); in assay [8], -66.3% (active); in assay [9], -79.9% (active); in assay [10], -88.4% (active); in [11], -70.3% (active); in assay [12], 13.5%. Further, the growth was 0.111% (active) in assay [13]; -59.4% (active) in assay [14]; -56.1% (active) in assay [15]; -46% (active) in assay [16]; -69.1% (active) in assay [17]; -38.9% (active) in [18]. The figures for the growth in [19] and in assay [20] were -23.6% (active) and -37.6% (active), respectively.
Turning to `CC/C(=C(/c1ccc(Cl)cc1)c1ccc(OCCN)cc1)c1ccccc1`, the growth in assay [1] was 55.7%; in assay [2], 79.9%; in assay [3], 110%; in [4] it was 99.8%; in assay [5], 92.6%; in assay [6] it was 103%. Further, the growth is 99.1% in [7]; 107% in assay [8]; 27.8% in [9]; 108% in assay [10]; 105% in [11]; 102% in assay [12]. The growth is 104% in [13]; 78.2% in [14]; 115% in [15]; 96.1% in [16]; 74.6% in assay [17]; 92.9% in assay [18]. Further, the growth was 80.5% in assay [19] and 84.1% in assay [20].
On to `O=C1[C@@H]2Cc3c([nH]c4ccccc34)[C@H](c3ccc(Br)cc3)N2C(=O)CN1C1CCN(Cc2c(Cl)cccc2Cl)CC1`, for which the growth was 89.4% in assay [1]; 84.4% in assay [2]; 66.3% in assay [3]; 92.2% in assay [4]; 96.9% in [5]; 80% in assay [6]. The growth in [7] was 95.6%; in assay [8] it was 78.3%; in [9], 91.7%; in assay [10], 111%; in assay [11] it was 99.8%; in [12], 88.4%. For the same molecule, the growth in [13] was 92.5%; in assay [14] it was 67.7%; in [15], 132%; in assay [16] it was 91.2%; in assay [17], 67.6%; in assay [18] it was 103%. Besides, the results for the growth in assay [19] and in assay [20] were 88.8% and 65.9%, respectively.
Turning to `CN1CCN(c2ccc(Nc3nc(NCCCNS(=O)(=O)c4ccc(C(F)(F)F)cc4)c4sccc4n3)cc2)CC1`, the growth in [1] is -72.7% (active); in assay [2], -75.8% (active); in assay [3], -79.5% (active); in [4], 17.5%; in assay [5], -83.4% (active); in assay [6], 20.7%. In addition, the growth in assay [7] was -95% (active); in assay [8], -80.3% (active); in [9], -83.6% (active); in assay [10], -92.8% (active); in assay [11], -91% (active); in assay [12], 0.826% (active). The growth in assay [13] was -60.2% (active); in [14], -85% (active); in assay [15] it was -34.4% (active); in assay [16], -74.3% (active); in assay [17] it was -76.9% (active); in assay [18], -87% (active). In addition, the growth in [19] was 6.25% (active); in assay [20], 0.188% (active).
In the case of `NS(=O)(=O)c1nnc(/N=C/c2c(O)[nH]c3ccccc23)s1`, the growth in [1] is 102%; in assay [2], 105%; in assay [3], 81.2%; in assay [4] it was 105%; in assay [5] it was 99.9%; in [6], 89.3%. Moreover, the growth was 98.5% in assay [7]; 97% in assay [8]; 100% in assay [9]; 114% in assay [10]; 114% in assay [11]; 84.2% in assay [12]. The growth was 101% in [13]; 72.5% in assay [14]; 142% in assay [15]; 93.7% in assay [16]; 86.5% in assay [17]; 107% in assay [18]. Moreover, the growth in assay [19] is 106%; in assay [20] it was 126%.
`C/C(=N\NC(=O)Nc1ccccc1)c1nnn(-c2ccc([N+](=O)[O-])cc2)c1C`: the growth is 105% in assay [1]; 116% in assay [2]; 100% in assay [3]; 100% in assay [4]; 102% in [5]; 99.7% in [6]. In addition, the growth in [7] was 99.6%; in assay [8] it was 99.6%; in [9], 102%; in assay [10] it was 106%; in assay [11] it was 104%; in assay [12] it was 103%. The growth in [13] is 110%; in [14], 72.4%; in assay [15] it was 99.7%; in [16], 104%; in assay [17], 94.4%; in assay [18] it was 105%. The growth in assay [19] is 105%; in assay [20], 103%.
As for `Clc1ccc2[nH]cc(-c3nn4cc(-c5ccncc5)nc4s3)c2c1`, the growth was 57.6% in assay [1]; 72.8% in assay [2]; 72.4% in assay [3]; 24.4% in assay [4]; 52.5% in assay [5]; 9.36% (active) in assay [6]. Also, the growth in assay [7] is 38.3%; in assay [8] it was 25.8%; in assay [9], 49.9%; in [10], 53.8%; in assay [11], 79%; in assay [12] it was 56.5%. The growth in assay [13] was 33.9%; in assay [14] it was 39.6%; in assay [15], 125%; in assay [16] it was 30.3%; in assay [17], 54.5%; in [18] it was 90.8%. Further, the growth in [19] is 75.2%; in [20] it was 81.8%.
